Pf growth 48h: inhibits P. falciparum growth in the first generation, 48 h. P. falciparum luciferase growth in erythrocytes, 48 h. Potency, µM (top dose mostly 28.7 µM), inactives show top-dose activity change, negative = inhibition, actives largely listed as inhibitors. actives 5.9% (n = 310,000); further: potency means the concentration at half of the fitted maximal effect; on the % scale 0 is the no-effect control and ±100 the full control effect
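Growth was read as firefly luciferase luminescence after a 48 h, 37 C, 5% CO2 exposure of compounds to reporter-bearing P. falciparum cultures (0.1% parasitemia, 2% hematocrit final) in Albumax-supplemented RPMI 1640.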
LmPK inh: LmPK (Leishmania mexicana) enzyme inhibition; Q27686; Potency, µM (top dose mostly 57.5 µM), for the others: at the highest dose activity change, negative = inhibition, hits mostly inhibitors; purified LmPK, Kinase-Glo ATP luminescence, 1 h; actives 0.37% (n = 290,000); further: potency means the concentration at half of the fitted maximal effect; on the % scale 0 is the no-effect control and ±100 the full control effect
Target sequence (Q27686 whole entry, looked up): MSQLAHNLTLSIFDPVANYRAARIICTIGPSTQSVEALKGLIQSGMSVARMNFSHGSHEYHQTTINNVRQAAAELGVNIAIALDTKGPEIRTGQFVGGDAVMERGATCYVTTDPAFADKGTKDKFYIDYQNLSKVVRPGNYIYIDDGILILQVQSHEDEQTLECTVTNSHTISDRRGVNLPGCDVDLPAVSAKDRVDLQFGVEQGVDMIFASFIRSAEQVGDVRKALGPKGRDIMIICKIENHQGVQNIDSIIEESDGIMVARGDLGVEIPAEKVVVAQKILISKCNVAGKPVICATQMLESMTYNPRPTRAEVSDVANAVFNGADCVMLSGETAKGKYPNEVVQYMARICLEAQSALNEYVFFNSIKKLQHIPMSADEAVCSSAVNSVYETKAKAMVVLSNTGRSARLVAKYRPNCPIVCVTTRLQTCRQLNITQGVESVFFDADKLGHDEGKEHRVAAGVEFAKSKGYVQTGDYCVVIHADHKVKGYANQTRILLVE
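0.1 nM LmPK, 0.5 mM PEP, 0.1 mM ADP; 50 mM imidazole pH 7.2, 7 mM MgCl2, 50 mM KCl; 1 h RT. Kinase-Glo luminescence readout, normalized to no-enzyme (full inhibition) and uninhibited wells.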
CHX counter: affects cycloheximide protein synthesis inhibition readout, counter-screen; cell reporter, cycloheximide protein synthesis inhibition counterscreen; max response, %; actives 12% (n = 300,000); AID 2314; in the data active means max response mostly above about 13%, no sharp cut-off; inactive means mostly below about 14%; further: read at 38.3 µM for the half of the compounds with a filed dose; 0% is about no effect
Pf growth 96h: P. falciparum growth inhibition at 96 hours. P. falciparum luciferase reporter growth, 96 h. AID 504834. actives 6.9% (n = 320,000). Potency, µM (top dose mostly 28.7 µM), for inactives: at the highest dose activity change, negative = inhibition, usual class: inhibitors; further: potency means the concentration at half of the fitted maximal effect; on the % scale 0 is the no-effect control and ±100 the full control effect
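Erythrocytes infected with luciferase-expressing P. falciparum were dispensed at 2% hematocrit and 0.05% parasitemia (final), then incubated with compounds 96 hours at 37 C in 5% CO2. Luminescence after detection reagent addition reported growth.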
Shiga inhibitor: blocks Shiga toxin action in Vero cells | Vero cells, Shiga toxin protein synthesis inhibition reporter | AID 2315 | inhibition, % at 38.7 µM | actives 9.2% (n = 290,000); in the data active means inhibition mostly above about 28%, no sharp cut-off; inactive means mostly below about 43%; further: 0% is about no effect
Numbers without * were called inactive; ? = inconclusive; · = no result given. This is a sample that favours compounds with a hit; in the whole collection about 22% have one here. Unless noted, the call rests on the fitted dose curve; in most records, active means well fitted inhibition curve with a large enough effect; inconclusive means small, poorly fitted or top-dose-only effect, or another doubt; inactive means no such curve, though single readings can be large or run the other way.

SMILES | Pf growth 48h | LmPK inh | CHX counter | Pf growth 96h | Shiga inhibitor
COC(=O)[C@]1(Cc2ccccc2)N[C@H](c2ccc(-c3cccc(Cl)c3)cc2)[C@@H]2C(=O)N(C)C(=O)[C@@H]21 | 13.1µM* | · | · | 5.22µM* | ·
CC(C)c1nnc(NC(=O)c2ccc3ccccc3c2)s1 | 262.7% | -2.2% | 51.4* | 166.9% | 107.8*
C#CCn1c(C)cc(C)c(S(=O)(=O)c2ccccc2)c1=O | 29.7% | 2.9% | 25.7* | 66.9% | 100.4*
NNC(=O)/C(=C\c1ccc(Br)cc1)NC(=O)c1cccs1 | -8.4% | 0.9% | -3.0 | 19.9% | 26.6
COc1ccc(Cl)cc1NC(=S)N1CCC(c2ccc(C)cc2)C1 (stereo not drawn) | ? | -0.3% | 7.2 | 68.3% | 22.1
Cc1cccc2c(N=Nc3ccc(S(=O)(=O)Nc4ccc(Cl)cc4)cc3[N+](=O)[O-])c(O)[nH]c12 | ? | -0.5% | -3.2 | ? | -1.6
NNC(=O)CCc1ccc(S(=O)(=O)N2CCOCC2)cc1 | -20.6% | -2.0% | -4.7 | 0.6% | -9.7
COC(=O)c1sc2nc(C)nc(SCC(=O)C(C)(C)C)c2c1C | -4.3% | 2.6% | 37.6* | ? | 52.4
Cc1cc(C)c(C(=O)CSc2nnc(-c3ccccc3Br)o2)cc1C | 13.4% | -0.1% | -3.2 | ? | 5.6
O=C(CNC(=O)c1ccc(F)cc1)NCc1ccc(S(=O)(=O)N2CCOCC2)cc1 | ? | · | · | 5.8% | ·
O=C(Nc1ccccc1N1CCN(C(=O)c2ccc(Cl)cc2)CC1)c1ccc2c(c1)OCO2 | 3.7µM* | 2.9% | 6.0 | · | -12.8
COc1cc(C2C(C#N)=C(N)N(c3cccnc3)C3=C2C(=O)CCC3)ccc1O (stereo not drawn) | · | 12.2% | -4.4 | ? | -9.1
COc1ccccc1CCCNC(=O)C1CCC(=O)N(CCCN2CCCC2=O)C1 (stereo not drawn) | 1.6% | -7.8% | -2.5 | -2.9% | -4.9
N#CCC(=O)N/N=C\c1cccc(OC/C=C/c2ccccc2)c1 | 263.1% | -4.7% | 52.7* | ? | 121.7*
CCOc1cccc(C(=O)Nc2cccc(C(=O)NC(C)(C)C)c2)c1 | -5.6% | 6.5% | 6.0 | 8.4% | -7.4
CCOC(=O)N1CCC(N2C(=O)c3ccccc3C2Nc2cc(C)cc(C)c2)CC1 (stereo not drawn) | ? | 2.5% | 1.2 | ? | -15.5
COc1ccccc1C1=NC(c2ccc(C)cc2)N=C1C (stereo not drawn) | 118.2% | 0.7% | 38.7* | 237.8% | 130.8*
CCn1c(SCC(=O)N2CCC(C)CC2)nnc1-c1ccco1 | -9.1% | -3.2% | 1.0 | -3.8% | -20.6
CCC(C)NC(=O)c1ccc(N2CC3CC(C2)c2cccc(=O)n2C3)c(NC(=O)c2ccc(Br)o2)c1 (stereo not drawn) | ? | 0.0% | -8.2 | 9.28µM* | -4.0
CC(C)C(=O)Nc1nnc(COc2ccc(Cl)cc2)s1 | 13.5% | 1.1% | 7.8 | 25.4% | 12.9
COc1ccc2[nH]c(O)c(N=O)c2c1 | -16.1% | -2.6% | 0.8 | ? | -7.8
O=C(CN1C(=O)NC2(CCCCCC2)C1=O)c1cccs1 | 2.7% | · | · | 51.3% | ·
COc1ccc(-c2ccnc3c(Br)c(C)nn23)cc1 | ? | · | · | 38.6% | ·
CC1(C)CC(=O)C=C(Nc2ccc3c(c2)OCCO3)C1 | 25.5% | 5.0% | 51.9* | -1.9% | 50.2
Cc1ccc2ncnc(NCCCN3CCOCC3)c2c1 | ? | -0.3% | 0.5 | ? | -5.1
SMILES | Pf growth 48h | LmPK inh | CHX counter | Pf growth 96h | Shiga inhibitor
O=C(COC(=O)c1ccc(Cl)c(S(=O)(=O)N2CCCCC2)c1)NCC1CCCO1 (stereo not drawn) | 19.6% | -1.4% | 0.9 | -3.4% | 5.2
O=C(COC(=O)CCC(=O)c1cccs1)NC1CCCCC1 | 4.2% | · | · | ? | ·
Cc1ccc(NC(=O)COC(=O)[C@H](C)NC(N)=O)c(C)c1 | -1.1% | -1.5% | -1.4 | 18.5% | -4.7
CCOC(=O)c1ccc(NC(=O)Nc2ccc3c(c2)OCCO3)cc1 | ? | -2.1% | 13.2* | 14.1% | 32.2*
COC(=O)c1cn(NC(=O)c2cc(OC)cc(OC)c2)c(=O)c2ccccc12 | -8.1% | -3.3% | 0.9 | -23.3% | -7.8
COC(=O)C(C)Sc1nnc(Cc2cc(=O)[nH]c(=O)[nH]2)n1-c1ccc(OC)cc1 (stereo not drawn) | · | 4.5% | 0.9 | 0.828µM* | -10.0
CSc1ncc(C(=O)Nc2ccc(C(C)=O)cc2)c(-c2ccccc2)n1 | 12.6% | 2.1% | 40.6* | ? | 51.4*
Cc1ccc(CSc2ccc(-c3ccco3)nn2)cc1 | 159.1% | -24.9% | 12.0 | 30.0% | 21.2

Screening data (PubChem)
